About 1,400 (93%) of roughly 1,500 compounds were called active. No rule for the calls is given here. So high a share suggests a set chosen from earlier hits. The list is a sample of the results. Where a call stands in place of a potency, no number is given. Potency and affinity values are given separately.

The nature of the assay: growth suppression of PTEN-null colon cells, dose response, cell-based, HCT116 PTEN knockout (AID 1047). The note with it: CellTiter-Glo, 60 h; series mostly up to 30 µM.
For the compound `CCOC(=O)c1c(C2COc3ccccc3O2)csc1NC(=O)c1ccccc1` (stereo not given), the call was inactive.
The result for `O=C(CSc1ncnc2c1nnn2-c1ccc(F)cc1)NCC1CCCO1` (stereo not given) reads “inactive”; that for `COC(=O)Nc1nc2c(s1)CCCC2`, “inactive”.
To `Cc1cc(C)c2c(=O)n(CC(=O)NCCCN3CCOCC3)sc2n1` belongs “inactive”.
On to `CN1/C(=C\C(=S)NC(=O)c2ccc([N+](=O)[O-])cc2)C(C)(C)c2ccccc21`, for which the compound was called inactive.
The result for `COc1ccc(NC(=O)CCCn2c(=O)c3sccc3n(Cc3ccccc3)c2=O)cc1` reads “inactive”.
The result for `COC(=O)C1=C(C)N(Cc2ccco2)C(=O)N[C@@H]1c1cccc(C(F)(F)F)c1` reads “inactive”.
The result for `CC(C)(C)c1ccc(CNc2ccc([N+](=O)[O-])cn2)cc1` reads “inactive”.
For `Cc1cc(Nc2ccccc2)nn1C(=O)c1ccccc1`, the result was inactive.
To `COc1ccc(C(=O)CCN2CCCCCC2)cc1` belongs “inactive”; to `O=C(NCCOc1ccccc1)C(c1ccccc1)c1ccccc1`, “inactive”.
The result for `CCCCNS(=O)(=O)c1ccc2nc(-c3cccnc3)cc(C(=O)NC3CC3)c2c1` reads “inactive”.
As to `CCN(CC)S(=O)(=O)c1ccc(-c2nnc(SCc3nnc(-c4ccccc4)o3)o2)cc1`, the result was inactive.
To `C=C1C(O)C[C@H]2C(=C)CCC3[C@H](OC(=O)[C@]3(O)CO)[C@@H]12` (stereo not given in full) belongs “inactive”.
To `O=S(=O)(c1cccc2ccccc12)N1CCSC1` belongs “inactive”; to `COCCn1c(=NC(=O)CSCC(=O)Nc2cc(C)on2)sc2cc(C(=O)OC)ccc21`, “inactive”.
To `O=C(CCNc1cc(Cl)cc(Cl)c1)c1ccco1` belongs “inactive”; to `c1ccc(-c2cc3n(c2)CCc2ccccc2-3)cc1`, “inactive”.
With `[N-]=[N+]=NC1C[C@H](n2ccc(=O)[nH]c2=O)O[C@@H]1CO` (stereo not given in full), the compound was classed as inactive.
In the case of `O=C(Nc1cccc(C(F)(F)F)c1)NC1CCCCC1`, the compound was classed as inactive.
